The record followed here is PubChem BioAssay (NCATS).

Molecules are shown by their SMILES. Where “and” joins values, the source holds several entries; their conditions need not be identical. Equal values may be shown once. Values without a mark were called inactive. Inconclusive results are not listed. Calls of active or inactive are those of the source. Unless noted, the call rests on the fitted dose curve; in most records, active means well fitted curve in the direction sought with a large enough effect; inconclusive means small, poorly fitted or top-dose-only effect, or another doubt; inactive means no such curve, though single readings can be large; an effect the other way counts as inactive or inconclusive.

A short description of test [1]: qHTS assay for small molecule activators of the nuclear factor-kappa B (NF-kB) signaling pathway (AID 651749; active means well fitted activation curve with a large enough effect in the signal ratio; the % refers to the signal ratio; further: % of control where 0% means no effect). Particulars: NF-kB-bla ME-180 cells, beta-lactamase FRET ratio, 16 h; hits give high values. Put shortly: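 Human ME-180 cervical cells with an NF-kB-bla construct; compounds added via 23 nL pin transfer, DMSO as vehicle; incubation 16 hr. Reporter activity measured by FRET disruption.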
On the technique in general: In qHTS, concentration-response curves come from the screen itself.

Test [2] concerns the target Tumor necrosis factor (Homo sapiens) (UniProt P01375). In words: qHTS assay to identify small molecules that stimulate Tumor Necrosis Factor-alpha (TNF-alpha) secretion (AID 651757; active means well fitted curve in the direction sought with a large enough effect in the signal ratio; the % refers to the signal ratio; further: 0% is about no effect). To be noted: Human cells, HTRF 665/615 ratio; series mostly up to 92.2 µM. Put shortly: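 Secreted TNF-alpha quantified by TR-FRET sandwich of two labeled anti-TNF-alpha antibodies, incubated 3 hr at room temperature. Preceded by 17 hr, 37 C compound treatment of THP-1 cells at 3000 cells/well.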

Test [3] in a line: qHTS assay to identify small molecules that stimulate interleukin-8 (IL-8) secretion (AID 651758; active means well fitted activation curve with a large enough effect in the signal ratio; the % refers to the signal ratio; further: 0% is about no effect). Particulars: HTRF ratio (665/615); series mostly up to 92.2 µM. Put shortly:
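Quantitative HTS in THP-1 monocytic cells at 2000 cells per well, with 16 hrs compound incubation at 37 C. IL-8 in the medium was then quantified by HTRF immunoassay, read after 1-3 hrs at room temperature.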

Test [4] has as its target Peroxisome proliferator-activated receptor alpha (Homo sapiens) (UniProt Q07869). In words: qHTS assay for small molecule agonists of the peroxisome proliferator-activated receptor alpha (PPARalpha) signaling pathway (AID 651778). Further: % of control where 0% means no effect. To be noted: PathHunter PPARalpha complementation, chemiluminescence, 6 h; hits give high values. A digest of the protocol:
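Cells plated at 2,000/well and held overnight at 37 C, 5% CO2, then compound added by pin tool for 6 hr; after PathHunter detection reagent and 60 min at room temperature, chemiluminescence from enzyme complementation was read.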

Test [5] is described as follows: qHTS assay for environmental chemicals that activate the Aryl hydrocarbon Receptor (AhR) signaling pathway (AID 651777). Further: % of control where 0% means no effect; nearly all actives have a fitted effect of over 15% in size. Particulars: 1A2-DRE human hepatoma cells, luciferase, 24 h; activation: hits give high values. A digest of the protocol:
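Human hepatoma 1A2-DRE cells, stably carrying a dioxin response element and CYP1A2 promoter driving luciferase, were exposed to compounds for 24 hr at 37 C and 5% CO2. Luciferase signal was then read after 30 min One-Glo at room temperature.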

The target in test [6] is Arylsulfatase A (Homo sapiens) (UniProt P15289). In words: qHTS screen for enhancers of Arylsulfatase A (ASA1): LOPAC Validation Assay (AID 720538). Further: 0% is about no effect. Particulars: ASA enzyme activity, LOPAC qHTS enhancer assay; series mostly up to 57.5 µM. Put shortly:
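SV40-transformed skin fibroblasts from an MLD patient (ASA-I179S) were treated with compounds for 48h at 37 degree C, then lysed with 0.5mM pNCS final substrate for 14h at room temperature; NaOH stop, fluorescence read (Ex=525 nm; Em=598 nm).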

Test [7] can be described thus: qHTS for compounds that reverse cellular toxicity of Amyloid beta (A-beta) peptide in yeast: LOPAC Validation Assay (AID 720559).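 Further: plate controls were DMSO for no effect and equimolar ferric chloride plus clioquinol rescue for full effect.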 To be noted: yeast expressing A-beta; series mostly up to 46.1 µM. Put shortly: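 Yeast cells expressing toxic A-beta were combined with pinned compounds in growth medium and incubated 48 hr at 30 C. Growth was read as absorbance at 600 nm and normalized to DMSO and to an equimolar FeCl3/clioquinol positive control.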

A short description of test [8]: qHTS for Activators of Parkin Expression: LOPAC Validation Assay (NLuc Reporter) (AID 720572;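 further: 0% = DMSO and 100% = positive control compound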). To be noted: Parkin promoter NanoLuc reporter cells, luminescence; series mostly up to 46.1 µM. A digest of the protocol: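 Cells harboring the Parkin-promoter coincidence reporter were treated for 24 h at seven concentrations. NLuc output was measured sequentially after the FLuc channel and scaled between DMSO and positive control values.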

Test [9] can be described thus: qHTS assay for small molecule disruptors of the mitochondrial membrane potential - 1 hr assay (AID 651754; calls by dose curve; further: nearly all actives have a fitted effect of over 35% in size; further: potency means the concentration at half of the fitted maximal effect). Particulars: series mostly up to 92.2 µM. Put shortly: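 Mitochondrial potential in living HepG2 cells after 1 hr compound treatment at 37C was read with Mito-MPS dye added for a further 30 min. Red aggregate and green monomer fluorescence were measured; loss of potential leaves dye as cytoplasmic monomers.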

Test [10] is described as follows: qHTS assay for small molecule disruptors of the mitochondrial membrane potential - 5 hr assay (AID 651755; calls by dose curve; further: nearly all actives have a fitted effect of over 40% in size; further: potency means the concentration at half of the fitted maximal effect). Particulars: JC-1-type ratio dye; series mostly up to 92.2 µM. Put shortly: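 Seed HepG2 overnight, add compound, incubate 5 hr at 37C and 5% CO2, stain 30 min with Mito-MPS, then measure monomer (490/535 nm) and aggregate (540/590 nm) fluorescence.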

Sequence of Peroxisome proliferator-activated receptor alpha (Homo sapiens) (Q07869 whole entry, looked up): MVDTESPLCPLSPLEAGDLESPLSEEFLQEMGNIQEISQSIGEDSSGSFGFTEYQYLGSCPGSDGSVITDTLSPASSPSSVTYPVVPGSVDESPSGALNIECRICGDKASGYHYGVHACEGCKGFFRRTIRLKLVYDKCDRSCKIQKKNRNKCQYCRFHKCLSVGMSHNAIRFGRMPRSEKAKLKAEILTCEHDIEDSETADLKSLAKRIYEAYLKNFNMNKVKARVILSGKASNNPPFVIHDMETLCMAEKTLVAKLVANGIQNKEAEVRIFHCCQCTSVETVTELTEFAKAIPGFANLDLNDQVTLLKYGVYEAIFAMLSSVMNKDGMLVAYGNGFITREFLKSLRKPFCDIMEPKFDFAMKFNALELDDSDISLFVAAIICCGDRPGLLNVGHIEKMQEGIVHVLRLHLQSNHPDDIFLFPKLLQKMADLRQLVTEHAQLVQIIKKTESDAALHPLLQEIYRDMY
Sequence of Tumor necrosis factor (Homo sapiens) (P01375 whole entry, looked up): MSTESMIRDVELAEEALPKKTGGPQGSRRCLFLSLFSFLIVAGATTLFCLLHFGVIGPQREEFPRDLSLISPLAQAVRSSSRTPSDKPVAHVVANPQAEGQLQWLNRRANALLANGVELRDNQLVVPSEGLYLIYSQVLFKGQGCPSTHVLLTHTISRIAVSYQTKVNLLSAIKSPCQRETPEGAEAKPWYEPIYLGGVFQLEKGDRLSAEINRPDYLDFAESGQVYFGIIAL
Sequence of Arylsulfatase A (Homo sapiens) (P15289 whole entry, looked up): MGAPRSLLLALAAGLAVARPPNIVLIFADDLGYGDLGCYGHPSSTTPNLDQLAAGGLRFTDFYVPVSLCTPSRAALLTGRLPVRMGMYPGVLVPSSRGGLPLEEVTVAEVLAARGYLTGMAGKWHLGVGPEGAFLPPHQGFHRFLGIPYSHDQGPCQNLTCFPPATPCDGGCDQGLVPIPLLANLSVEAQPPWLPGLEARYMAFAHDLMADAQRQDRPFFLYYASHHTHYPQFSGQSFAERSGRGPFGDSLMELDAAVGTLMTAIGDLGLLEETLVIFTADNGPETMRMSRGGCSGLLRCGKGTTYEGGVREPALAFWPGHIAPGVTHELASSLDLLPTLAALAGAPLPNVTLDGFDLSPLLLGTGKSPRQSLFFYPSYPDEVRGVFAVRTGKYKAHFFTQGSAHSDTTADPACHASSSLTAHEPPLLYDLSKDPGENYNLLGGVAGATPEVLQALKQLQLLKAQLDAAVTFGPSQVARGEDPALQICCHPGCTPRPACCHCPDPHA

`CCOC(=O)c1ccccc1C(=O)OCC`: the activation in [1] is 1.25% and 1.36% and -0.459%. Also, the outcome in [2] was inactive. The Potency entry in test [3] was “inactive”. In test [4], the max response was 0.572% and -3.94% and -0.67%.

As for `O=C(O)c1cc[c]([Hg][Cl])cc1`, the figures for the activation in test [1] and in test [5] were 4.33% and -2.48%, respectively. Besides, the max response in test [4] was -9.79%. Further, the Potency entry in [6] and in test [8] was “inactive” each time. Further, in test [7], the result was inactive.

On to `O=[N+]([O-])c1ccc(F)c([N+](=O)[O-])c1`, for which the activation in test [1] is -0.0445%; in test [5], 0.408%. In [4], the max response is -10.2%.

Regarding `COC1=CC(=O)O[C@@H](/C=C/c2ccccc2)C1`, the activation is -0.734% in [1] and 1.75% in test [5]. In addition, the Potency entry in [9] and in test [10] was “inactive” throughout. The result in test [2] was inactive. Further, in [4], the max response was -0.906%.

Turning to `COc1ccc2c(c1OC)C(=O)OC2C1c2cc3c(cc2CCN1C)OCO3` (stereo not drawn), the Potency result in [9], in test [10] and in test [3] was “inactive” throughout. Also, in test [2], the outcome was inactive. In test [5], the activation is 0.0911%. In test [4], the max response is -0.464%.

`O=C1C2CC=CCC2C(=O)N1SC(Cl)(Cl)Cl` (stereo not drawn): the activation was -2.11% in test [1]; -4.61% and -3.77% and 2.69% in test [5]. For the same molecule, the Potency in [9] is 26.6 µM (active) and 33.5 µM (active); in test [10], 23.7 µM (active) and 33.5 µM (active). In addition, the outcome in test [2] was inactive. For the same molecule, the max response in test [4] is -6.31% and -2.76% and -2.09%.

On to `S=C=S`, for which the figures for the activation in test [1] and in test [5] were -0.146% and 0.646%, respectively. In addition, the Potency result in [9], in test [10] and in test [3] was “inactive” in each case. Besides, the outcome in test [2] was inactive. For the same molecule, the max response in test [4] was -4.15%.
